# Tests used:
# Test in all cases: cell viability of combination (% of vehicle); higher = less cytotoxic
# Details in all cases: 1 µM; 72 h; partner dose: 10 nM
# [1] = system: HCI01 (cells of a triple-negative basal-like breast cancer xenograft)
# Protocol: (§1)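 PDX cells were treated for 72 h with each drug at 1 µM plus carfilzomib (10 nM; 100 nM for WHIM2). Luciferase viability is expressed as percent of vehicle.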
# [2] = system: UCD52 (cells of a triple-negative basal-like breast cancer xenograft)
# Protocol: as §1
# [3] = system: WHIM30 (cells of a triple-negative basal-like breast cancer xenograft)
# Protocol: as §1
Structure (SMILES),cell viability of combination [1],cell viability of combination [2],cell viability of combination [3]
CC1=C(C(=O)OC(C)C)C(c2cccc([N+](=O)[O-])c2)C(C(=O)OC2CN(C(c3ccccc3)c3ccccc3)C2)=C(N)N1 (configuration not stated) [Azelnidipine] + CC(C)C[C@H](NC(=O)[C@H](CCc1ccccc1)NC(=O)CN1CCOCC1)C(=O)N[C@@H](Cc1ccccc1)C(=O)N[C@@H](CC(C)C)C(=O)[C@@]1(C)CO1 [Carfilzomib],112,46.6,
CC1CC(=O)NN=C1c1ccc(NN=C(C#N)C#N)cc1 (configuration not stated) [Levosimendan] + CC(C)C[C@H](NC(=O)[C@H](CCc1ccccc1)NC(=O)CN1CCOCC1)C(=O)N[C@@H](Cc1ccccc1)C(=O)N[C@@H](CC(C)C)C(=O)[C@@]1(C)CO1 [Carfilzomib],74.1,61.5,
CC(C)CC(NC(=O)CNC(=O)c1cc(Cl)ccc1Cl)B(O)O (configuration not stated) + CC(C)C[C@H](NC(=O)[C@H](CCc1ccccc1)NC(=O)CN1CCOCC1)C(=O)N[C@@H](Cc1ccccc1)C(=O)N[C@@H](CC(C)C)C(=O)[C@@]1(C)CO1 [Carfilzomib],43.7,19.8,
Nc1ncn(C2OC(CO)C(O)C2O)c(=O)n1 (configuration not stated) [5-Azacytidine] + CC(C)C[C@H](NC(=O)[C@H](CCc1ccccc1)NC(=O)CN1CCOCC1)C(=O)N[C@@H](Cc1ccccc1)C(=O)N[C@@H](CC(C)C)C(=O)[C@@]1(C)CO1 [Carfilzomib],75.9,68.2,
CNC(=O)c1cc(Oc2ccc(NC(=O)Nc3ccc(Cl)c(C(F)(F)F)c3)c(F)c2)ccn1.Cl [Regorafenib hydrochloride] + CC(C)C[C@H](NC(=O)[C@H](CCc1ccccc1)NC(=O)CN1CCOCC1)C(=O)N[C@@H](Cc1ccccc1)C(=O)N[C@@H](CC(C)C)C(=O)[C@@]1(C)CO1 [Carfilzomib],77.7,52.7,
[O-]n1ccccc1=S.[O-]n1ccccc1=S.[Zn+2] [Zinc Pyrithione] + CC(C)C[C@H](NC(=O)[C@H](CCc1ccccc1)NC(=O)CN1CCOCC1)C(=O)N[C@@H](Cc1ccccc1)C(=O)N[C@@H](CC(C)C)C(=O)[C@@]1(C)CO1 [Carfilzomib],68.3,42.8,13.4
CN(C)CCOc1ccc(C(=C(CCCl)c2ccccc2)c2ccccc2)cc1.O=C(O)CC(O)(CC(=O)O)C(=O)O [Toremifene Citrate] + CC(C)C[C@H](NC(=O)[C@H](CCc1ccccc1)NC(=O)CN1CCOCC1)C(=O)N[C@@H](Cc1ccccc1)C(=O)N[C@@H](CC(C)C)C(=O)[C@@]1(C)CO1 [Carfilzomib],103,70.2,
COc1cccc2c1C(=O)c1c(O)c3c(c(O)c1C2=O)CC(O)(C(=O)CO)CC3OC1CC(N)C(O)C(C)O1.Cl (configuration not stated) [Epirubicin HCl] + CC(C)C[C@H](NC(=O)[C@H](CCc1ccccc1)NC(=O)CN1CCOCC1)C(=O)N[C@@H](Cc1ccccc1)C(=O)N[C@@H](CC(C)C)C(=O)[C@@]1(C)CO1 [Carfilzomib],73.9,21,
CNC1CCC(c2ccc(Cl)c(Cl)c2)c2ccccc21.Cl (configuration not stated) [Sertraline HCl] + CC(C)C[C@H](NC(=O)[C@H](CCc1ccccc1)NC(=O)CN1CCOCC1)C(=O)N[C@@H](Cc1ccccc1)C(=O)N[C@@H](CC(C)C)C(=O)[C@@]1(C)CO1 [Carfilzomib],72.1,61.1,
CNC(=O)c1cc(Oc2ccc(NC(=O)Nc3ccc(Cl)c(C(F)(F)F)c3)cc2)ccn1.Cc1ccc(S(=O)(=O)O)cc1 [Sorafenib Tosylate] + CC(C)C[C@H](NC(=O)[C@H](CCc1ccccc1)NC(=O)CN1CCOCC1)C(=O)N[C@@H](Cc1ccccc1)C(=O)N[C@@H](CC(C)C)C(=O)[C@@]1(C)CO1 [Carfilzomib],70.3,52.6,19.5
